From ChEMBL document CHEMBL3988442, “University of Dundee, Small-Polar-MMV Screening Library” (2021)

Biological target: T1, Aspartate--tRNA(Asp/Asn) ligase (Mycobacterium tuberculosis (strain ATCC 25618 / H37Rv)) (UniProt P9WFW3)
T1 sequence (whole entry): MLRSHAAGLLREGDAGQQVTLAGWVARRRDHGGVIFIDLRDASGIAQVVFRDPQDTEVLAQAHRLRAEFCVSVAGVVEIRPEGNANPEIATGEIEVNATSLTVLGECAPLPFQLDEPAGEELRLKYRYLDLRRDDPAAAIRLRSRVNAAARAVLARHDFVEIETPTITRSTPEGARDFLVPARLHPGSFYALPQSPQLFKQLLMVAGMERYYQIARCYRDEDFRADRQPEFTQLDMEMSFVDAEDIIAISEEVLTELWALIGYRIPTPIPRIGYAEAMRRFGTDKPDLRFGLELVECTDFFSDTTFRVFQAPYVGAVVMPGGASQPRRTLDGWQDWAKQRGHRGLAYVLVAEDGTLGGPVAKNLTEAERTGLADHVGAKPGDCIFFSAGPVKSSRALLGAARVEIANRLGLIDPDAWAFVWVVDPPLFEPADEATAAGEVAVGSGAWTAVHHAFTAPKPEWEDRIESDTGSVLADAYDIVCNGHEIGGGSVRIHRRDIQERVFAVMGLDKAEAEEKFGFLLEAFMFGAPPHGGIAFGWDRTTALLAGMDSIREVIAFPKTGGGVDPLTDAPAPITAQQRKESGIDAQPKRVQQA
Assay: Assay for Asp RNA synthetase-1 from Mycobacterium tuberculosis
Format: functional
Set-up: scale not given: in the data most compounds retested in dose-response had high values
Details: 30 µM

Row | Structure (SMILES) | Percent Effect [%]
1 | CCN(CC)C(=O)CCNC(=O)Cc1nc(-c2ccco2)oc1C | -1.21
2 | COc1c(C)cnc(CSc2nnc(C)s2)c1C | -1.18
3 | O=C(c1ccc2c(c1)CCC2)N1C[C@@H](CN2CCOCC2)[C@@H](CO)C1 | 1.28
4 | CCN(C)c1ccc(C(=O)N(CCOC)Cc2ccccn2)cc1 | 2.13
5 | COCc1nc(CN2CCC3(CCCO3)CCC2=O)no1 (stereo not given) | -3.94
6 | COc1ncccc1C(=O)N1CCC(CNC(C)=O)CC1 | 1.83
7 | CCCS(=O)(=O)N1C[C@H]2OC(=O)N(CCc3cccc(Cl)c3)[C@H]2C1 | -4.26
8 | COc1nc(C)c(C(=O)N(C)Cc2nc(-c3ccccn3)no2)s1 | 1.83
9 | CC(C)c1nccn1CCCNC(=O)c1ccc(N(C)C)nc1 | -2.17
10 | Cc1ccc(S(=O)(=O)NCCNC(=O)c2ccoc2)cc1F | -4.4
11 | CC(=O)Nc1cc(C(=O)N2CCOCC2c2ccc(C)o2)ccc1F (stereo not given) | -5.67
12 | O=C(COc1cccc(Br)c1)N1CCN(c2nccs2)CC1 | 1.41
13 | O=C(Nc1cccc(OCc2ccc(F)cc2)c1)C1COCCO1 (stereo not given) | -1.28
14 | Cc1cc(N2CCN(Cc3ccc(C)o3)CC2)cc(C)n1 | -1.34
15 | Cc1ccc(C(NC(=O)[C@H]2CC[C@@H](O)CC2)c2cccnc2)cc1C (stereo not given in full) | -3.21
16 | COc1ccc([C@@H]2CN(C(=O)CCC(F)(F)F)C[C@H]2NC(C)=O)cc1 | -2.84
17 | CCCS(=O)(=O)N1CCC(NC(=O)c2cc(C)c(CC)s2)CC1 | -2.13
18 | Cc1cc(C)n(-c2cc(N3CCN(C(=O)C(C)(C)C)CC3)nc(C)n2)n1 | 0.747
19 | N#Cc1ccnc(N2CCC(c3nccn3Cc3cscn3)CC2)c1 | -4.66
20 | COc1cccc(Cc2nnc(SC3CCOC3=O)o2)c1 (stereo not given) | -2.01

Row | Structure (SMILES) | Percent Effect [%]
21 | COc1c(CNC2CCc3c(Cl)cccc32)c(C)nn1C (stereo not given) | -1.71
22 | CCCSCC(=O)Nc1ncn(CC(=O)NCc2ccccc2)n1 | 1.55
23 | OC1(CN2CCCC2)CCCN(Cc2ccc(F)cc2Cl)C1 (stereo not given) | 4.15
24 | CCC(C(=O)NCc1ccncc1)N(c1cccc(C)c1)S(C)(=O)=O (stereo not given) | -1.51
25 | O=C1N(Cc2ccccc2F)CCCC12CCN(C1CCSCC1)C2 (stereo not given) | -2.75
26 | COc1ccc(NC(=O)CCC2CCCN(Cc3ncon3)C2)cc1Cl (stereo not given) | -0.862
27 | Cc1cc(C(=O)NC2CCCN(c3ccccc3)C2=O)on1 (stereo not given) | 0.287
28 | CCS(=O)(=O)c1ccc(N2CCC(NC(C)=O)CC2)cc1 | 1.78
29 | CCN(CC1CN(CCc2ccccn2)CCO1)c1cccnn1 (stereo not given) | -1
30 | CCS(=O)(=O)c1ccc(N2CCC(NC(=O)c3cnn(C)c3)CC2)cc1 | -0.471
31 | CN1C(=O)C(c2ccccc2)CC12CCN(CCOCCO)CC2 (stereo not given) | -1.23
32 | CN1C(=O)CC(C(=O)O)C12CCN(Cc1ccc(Cl)cc1F)CC2 (stereo not given) | -1.62
33 | CCCC(NC(=O)c1cc(C)ccc1C)c1nnn[nH]1 (stereo not given) | -2.52
34 | CN(C)CCn1c(=O)oc2ccc(NC(=O)CC(C)(C)C)cc21 | 0.793
35 | c1ccc(OCCN2CCCC(c3noc(C4CC4)n3)C2)cc1 (stereo not given) | -0.885
36 | Cc1cnn(CCNCc2csc(C)n2)c1 | 0.747
37 | COC(=O)c1cccc(C(=O)N2CCCCC2CCn2ccnc2C)c1 (stereo not given) | 0.586
38 | Cn1ccnc1SCc1nc(C(C)(C)NC(=O)OC(C)(C)C)no1 | -0.333
39 | CSC(C)(C)CNC(=O)NCCC1CCN(C)CC1 | -1.57
40 | COc1ccc(F)c(CN2CCC3(CCC(=O)N(CC(N)=O)C3)CC2)c1 | -3.94
